Results on twelve sequences are retold here after paper PMC5700166.

Test [1] has as its target T1, GST-Nv-NF-kB (Ser allele) (Nematostella vectensis, UniProt A7UNT2 2-411).
T1 sequence: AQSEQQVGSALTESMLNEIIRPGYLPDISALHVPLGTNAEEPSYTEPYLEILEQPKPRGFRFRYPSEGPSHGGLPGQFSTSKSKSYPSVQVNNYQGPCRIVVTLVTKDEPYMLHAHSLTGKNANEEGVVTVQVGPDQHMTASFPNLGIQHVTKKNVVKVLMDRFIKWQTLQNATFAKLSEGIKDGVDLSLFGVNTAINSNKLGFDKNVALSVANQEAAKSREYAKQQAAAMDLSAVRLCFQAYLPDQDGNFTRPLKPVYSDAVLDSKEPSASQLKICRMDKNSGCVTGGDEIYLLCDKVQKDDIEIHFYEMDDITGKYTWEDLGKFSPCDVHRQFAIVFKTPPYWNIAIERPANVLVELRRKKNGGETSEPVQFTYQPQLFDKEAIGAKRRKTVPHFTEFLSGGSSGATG
Kind of test: protein-binding microarray (PBM); PBM: ~300 nM protein, 6 mM HEPES pH 7.8, 80 mM KCl, 0.5 mM EDTA, 0.5 mM EGTA, 6% glycerol, 35 ng/ul poly-dIdC, 1% milk, 1 h, room temperature; Ap Aiptasia and Nv Nematostella (sea anemones) / Co Capsaspora / Aq Amphimedon (sponge) / Dm Drosophila / Hu human; RHD is the Rel homology domain; high values mean tight binding. Particulars: dsDNA, one strand shown.

The target of another test is GST-Hu-p50 (Homo sapiens, UniProt P19838 7-356). The test is described as above. Particulars: dsDNA, one strand shown.
GST-Hu-p50, sequence (P19838 7-356): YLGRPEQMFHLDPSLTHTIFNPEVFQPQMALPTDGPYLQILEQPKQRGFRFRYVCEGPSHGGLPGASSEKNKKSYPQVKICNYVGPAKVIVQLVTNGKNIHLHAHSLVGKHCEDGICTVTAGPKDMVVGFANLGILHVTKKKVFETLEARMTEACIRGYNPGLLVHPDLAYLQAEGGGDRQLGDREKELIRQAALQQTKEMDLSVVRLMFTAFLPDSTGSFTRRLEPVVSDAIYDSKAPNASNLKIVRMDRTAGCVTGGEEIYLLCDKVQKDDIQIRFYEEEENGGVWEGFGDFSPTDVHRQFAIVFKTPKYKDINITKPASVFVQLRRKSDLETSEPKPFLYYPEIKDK

For the sequence “CCGATTAACATCAACCACCCCCCTGATGTTAATCGGGTCTTGATTCGCTTGACGCTGCTG”, the figures for the binding signal (in test [1]; with GST-Hu-p50) were 3.31 z-score and 4.14 z-score, respectively.
For “CCGATTAACATCAGGGGAAGGAATGATGTTAATCGGGTCTTGATTCGCTTGACGCTGCTG”, in that order: 6.09 z-score and 3.5 z-score.
The corresponding values for “CCGATTAACATCAGGAGAATCCCTGATGTTAATCGGGTCTTGATTCGCTTGACGCTGCTG” are 1.07 z-score and 1.64 z-score.
The corresponding values for “CCGATTAACATCAATGTCCCCCCTGATGTTAATCGGGTCTTGATTCGCTTGACGCTGCTG” are 4.42 z-score and 3.89 z-score.
On to “CCGATTAACATCAGGGATTTCCATGATGTTAATCGGGTCTTGATTCGCTTGACGCTGCTG”, for which the values for the binding signal (in test [1]; with GST-Hu-p50) were 2.71 z-score and 3.25 z-score, respectively.
Turning to “CCGATTAACATCAAATGACCCCCTGATGTTAATCGGGTCTTGATTCGCTTGACGCTGCTG”, the binding signal in test [1] is 2.69 z-score; with GST-Hu-p50, 2.89 z-score.
For “CCGATTAACATCATTTCCCTTGATGATGTTAATCGGGTCTTGATTCGCTTGACGCTGCTG”, the binding signal was 3.44 z-score in test [1] and 2.51 z-score with GST-Hu-p50.
Take “CCGATTAACATCAAGGGTTTTCCTGATGTTAATCGGGTCTTGATTCGCTTGACGCTGCTG”: the binding signal in test [1] was determined as 2.41 z-score; with GST-Hu-p50, 2.92 z-score.
The corresponding values for “CCGATTAACATCACGGGATTTCCTGATGTTAATCGGGTCTTGATTCGCTTGACGCTGCTG” are 3.47 z-score and 3.82 z-score.
As to “CCGATTAACATCAGGGACAAAAATGATGTTAATCGGGTCTTGATTCGCTTGACGCTGCTG”, the binding signal worked out at 3.37 z-score in test [1] and 2.61 z-score with GST-Hu-p50.
“CCGATTAACATCAGGGGCTACCCTGATGTTAATCGGGTCTTGATTCGCTTGACGCTGCTG”: the binding signal came out at 2.1 z-score in test [1] and 3.35 z-score in the test with GST-Hu-p50.
For the sequence “CCGATTAACATCAGATACCCCCCTGATGTTAATCGGGTCTTGATTCGCTTGACGCTGCTG”, the figures for the binding signal (in test [1]; in the test with GST-Hu-p50) were 4.05 z-score and 4.1 z-score, respectively.
